{
  "source": "paper PMC5540273",
  "about": "(PLoS ONE, 2017);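 further: KINOMEscan kinase panel screen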",
  "data": [
    {"test_system": "PIKFYVE", "settings": "concentration: 1 μM,replicates: in singlicate; n = 1", "units": {"%Inh": "%"}, "values": [
      {"smiles": "CCCC(=O)Nc1n[nH]c2ncccc12", "note": "[SB-601436]", "%Inh": 0},
      {"smiles": "O=C(NOCC1CC1)c1cc(Br)c(F)c(F)c1Nc1ccc(I)cc1Cl", "%Inh": 41},
      {"smiles": "CS(=O)(=O)Nc1ccc(-c2ccnc3[nH]ccc23)cc1", "note": "[GSK993273]", "%Inh": 0},
      {"smiles": "Cn1ccc2ncnc(Oc3ccc(NC(=O)Nc4cccc(C(F)(F)F)c4)c(Cl)c3)c21", "%Inh": 29},
      {"smiles": "CN1CCN(CCCNc2nccc(-c3c(-c4ccc(F)cc4)nn4cc(C(N)=O)ccc34)n2)CC1", "note": "[GW622475]", "%Inh": 94.2},
      {"smiles": "O=C(Nc1cccc(C(F)(F)F)c1)c1cccc(Oc2ccc3nccn3n2)c1", "%Inh": 0},
      {"smiles": "COc1ccc(Nc2nccc(N3CCC(NC(=O)c4cccc(C#N)c4)C3)n2)cc1", "note": "(stereo not shown) [GSK1379730]", "%Inh": 0},
      {"smiles": "Cc1ccc2c(-c3ccnc(Nc4ccc(C(F)(F)F)cc4)n3)cnn2n1", "note": "[GW819776]", "%Inh": 23},
      {"smiles": "CN1CCN(CCNc2nc3cc(Oc4ccc(NC(=O)Nc5cc(C(F)(F)F)ccc5F)cc4)ccc3[nH]2)CC1.Cl.Cl", "note": "[GW768504]", "%Inh": 0},
      {"smiles": "Cc1n[nH]c2cc(Nc3ccnc(Nc4cccc(CN5CCOCC5)c4)n3)ccc12", "note": "[GW682569]", "%Inh": 23},
      {"smiles": "CN(c1ccc2c(c1)nc(NCc1ccc(F)cc1)n2C)c1ccnc(Nc2ccc(CS(C)(=O)=O)cc2)n1.Cl", "note": "[GW813244]", "%Inh": 0},
      {"smiles": "CCOC(=O)N1CCC(n2cnc(-c3ccc(F)cc3)c2-c2ccnc(N)n2)CC1", "note": "[SB-219952]", "%Inh": 37},
      {"smiles": "O=C(Nc1cccc(Oc2ccc3nccn3n2)c1)Nc1cccc(C(F)(F)F)c1", "%Inh": 0},
      {"smiles": "Cc1cccc(-c2nc(Nc3ccncc3)c3sccc3n2)n1", "note": "[GW869641]", "%Inh": 86},
      {"smiles": "C[C@@H](Oc1cc(-n2cnc3ccc(-c4ccncc4)cc32)sc1C(N)=O)c1ccccc1Cl", "note": "[GSK483724]", "%Inh": 95.1},
      {"smiles": "CN(c1ccccc1CNc1nc(Nc2ccc3c(c2)CC(=O)N3)ncc1C(F)(F)F)S(C)(=O)=O", "%Inh": 38},
      {"smiles": "C[C@@H]1CNc2c(sc3ccc4nc(-c5ccc(O)cc5)ccc4c23)C(=O)N1", "%Inh": 18},
      {"smiles": "Cn1ccc2ncnc(Oc3ccc(NC(=O)Nc4ccnc(C(F)(F)F)c4)c(Cl)c3)c21", "%Inh": 7},
      {"smiles": "CCn1c(-c2nonc2N)nc2cncc(Br)c21", "note": "[SB-738004]", "%Inh": 39},
      {"smiles": "N#Cc1cccc(C(=O)NC2CCN(c3ccnc(Nc4ccc(F)cc4)n3)C2)c1", "note": "(stereo not shown) [GSK1379708]", "%Inh": 0},
      {"smiles": "Cc1ccc(C(=O)Nc2ccc(Oc3ccc4nc(NC(=O)C5CC5)cn4c3)c(F)c2)c(=O)n1-c1ccccc1", "%Inh": 14},
      {"smiles": "CCNCC(Cc1ccccc1)NC(=O)c1cc(Br)c(-c2ccnc3[nH]ccc23)s1.Cl.Cl", "note": "(stereo not shown) [GSK1383280]", "%Inh": 0},
      {"smiles": "COc1cccc(C2=C(Nc3cccc(Cl)c3)C(=O)NC2=O)c1", "note": "[SB-341556]", "%Inh": 0},
      {"smiles": "NC(=O)c1ccc(-c2cc3ncnc(SCC(=O)O)c3s2)cc1", "%Inh": 42},
      {"smiles": "Cc1ccc(CC(=O)N2CCc3cc(-c4cn(C)c5ncnc(N)c45)ccc32)cc1", "note": "[GSK2634758]", "%Inh": 1},
      {"smiles": "Cl.Nc1n[nH]c2cc(-c3ccccn3)ccc12", "note": "[GSK2189892]", "%Inh": 0},
      {"smiles": "CCn1c(-c2nonc2N)nc2cncc(CNC3CCNCC3)c21.Cl", "note": "[SB-747651]", "%Inh": 0},
      {"smiles": "NC(=O)Nc1sc(-c2ccc(F)cc2)cc1C(N)=O", "note": "[GW789449]", "%Inh": 22},
      {"smiles": "Cn1cc(-c2cccc3c(N)c(C(N)=O)nnc23)cn1", "%Inh": 0},
      {"smiles": "CN(c1cccc(CNc2nc(Nc3ccc4c(c3)CC(=O)N4)ncc2C(F)(F)F)c1)S(C)(=O)=O", "%Inh": 31},
      {"smiles": "CC(=O)Nc1nc2cnc(Nc3cc(NC(=O)c4cccc(CC(C)(C)C#N)c4)ccc3C)nc2s1", "%Inh": 0},
      {"smiles": "c1ccc(Oc2ccc(Nc3ccnc4ccc(-c5ccccn5)cc34)cc2)cc1", "note": "[GW407034]", "%Inh": 0},
      {"smiles": "Cc1ccc(Nc2ccnc(Nc3ccc4c(c3)CS(=O)(=O)C4)n2)cc1O.Cl", "note": "[GW579362]", "%Inh": 0},
      {"smiles": "CC(C)c1nc(-c2cccc(NS(=O)(=O)c3ccccc3)c2)c(-c2ccnc(Nc3ccc4c(c3)CN(C)CC4)n2)s1", "note": "[GSK1649598]", "%Inh": 56},
      {"smiles": "O=C(NCC1CC1)c1ccc(-c2cc(C(=O)NC3CC3)ccc2F)cc1", "note": "[GW810445]", "%Inh": 6},
      {"smiles": "CC(C)S(=O)(=O)N1CCN(Cc2ccc3c(c2)nc(NC(=O)c2ccsc2)n3C[C@H](O)c2ccccc2)CC1", "note": "[GW635815]", "%Inh": 0},
      {"smiles": "Cc1ccn2nc(-c3ccc(F)cc3)c(-c3ccncc3)c2c1.Cl", "note": "[GW457859]", "%Inh": 54}
    ]}
  ]
}
